Test results from PubChem BioAssay.
Activity calls are given as the source filed them.

Columns and labels:
[1] = compound effects on lung adenocarcinoma cell viability – A549, calcein-AM fluorescence, 48 h, basal, profiling panel (AID 1162); settings: higher = more signal
[2] = compound effects on differentiated 3T3-L1 adipocyte viability – cell-based, 3T3-L1 adipocytes, calcein-AM fluorescence, 48 h, basal, profiling panel (AID 1163); settings: 3T3-L1 adipocytes viability, higher = more signal
[3] = compound effects on hepatocellular carcinoma cell viability – HepG2, calcein-AM fluorescence, 48 h, basal, profiling panel (AID 1164); settings: higher = more signal
[4] = compound effects on multiple myeloma cell viability – MM1S, calcein-AM fluorescence, 48 h, basal, profiling panel (AID 1165); settings: higher = more signal;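 also: viability of MM1S multiple myeloma cells under basal unstimulated conditions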
[5] = calcein-AM signal in unstimulated myeloma cells – cell-based, calcein-AM fluorescence, 48 h, PK04 Diversity Set, profiling panel (AID 1166); settings: RPMI8226 myeloma viability, higher = more signal;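 also: cells grown under basal conditions without added stimulus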
[6] = JC-1 mitochondrial signal, unstimulated HepG2 cells – cell-based, JC-1 fluorescence, 24 h, 100 nL compound, profiling panel (AID 1167); settings: HepG2 mitochondrial potential, higher = more signal
[7] = JC-1 mitochondrial signal, unstimulated adipocytes – cell-based, JC-1 fluorescence, 3T3-L1 adipocytes, 24 h, 100 nL compound, profiling panel (AID 1168); settings: JC-1 mitochondrial fluorescence, higher = more signal, called active from +8 up or from −8 down
[8] = JC-1 mitochondrial signal, unstimulated myeloma cells – cell-based, JC-1 fluorescence, RPMI8226, 24 h, 100 nL compound, profiling panel (AID 1169); settings: JC-1 mitochondrial potential fluorescence, higher = more signal
[9] = JC-1 mitochondrial signal, unstimulated MM1S myeloma – cell-based, JC-1 fluorescence, 24 h, 100 nL compound, profiling panel (AID 1170); settings: MM1S mitochondrial potential, higher = more signal
[10] = resazurin metabolic signal in A549 cells – cell-based, resazurin fluorescence, 24 h, PK04 Diversity Set, profiling panel (AID 1171); settings: A549 viability, higher = more signal, called active from +8 up or from −8 down
Also: test concentration not given here.

SMILES | z-score [1] | z-score [2] | z-score [3] | z-score [4] | z-score [5] | z-score [6] | z-score [7] | z-score [8] | z-score [9] | z-score [10]
Cc1ccc(S[C@]2(C(=O)NC3CC3)CC(=O)N(Cc3ccccc3)[C@@H]2c2ccc(CO)cc2)cc1 | 1.29 | -0.119 | -0.12 | -0.0947 | 0.181 | -0.439 | -0.199 (inactive) | 1.07 | -0.452 | 0.846 (inactive)
C=CCC(OC(C)=O)[C@@H]1[C@@H](N(Cc2ccc(-c3cccc(C(F)(F)F)c3)o2)C(=O)c2ccc(C)cc2)c2cc(OCCCO)ccc2N1C(=O)c1ccc(-c2ccccc2)cc1 (stereo not given in full) | 1.18 | 0.345 | 1.65 | 1.02 | 0.657 | 3.89 | -1.29 (inactive) | 0.866 | 0.112 | -0.0211 (inactive)
CCCN1C(=O)[C@]2(COC(c3ccc(OCCCO)cc3)=N2)Cc2ccccc21 | -0.78 | 0.585 | 0.302 | -1.6 | -0.688 | -0.0681 | -0.919 (inactive) | 0.391 | 0.148 | 0.212 (inactive)
O=C1O[C@H](c2ccccc2)[C@H](c2ccccc2)N2[C@H]1[C@@H](C(=O)NC[C@H](O)c1ccccc1)[C@]1(C(=O)Nc3ccc(C#CCCO)cc31)[C@H]2c1ccc(O)cc1 | 0.102 | 1.09 | -0.975 | 0.245 | -0.155 | -0.72 | 0.0782 (inactive) | 0.626 | 0.000313 | 0.024 (inactive)
C=CCC(OC(C)=O)[C@@H]1[C@@H](N(Cc2ccc(-c3ccccc3)cc2)C(=O)Cc2ccc(F)cc2)c2cc(OCCCO)ccc2N1C(=O)c1ccc2ccccc2n1 (stereo not given in full) | 1.07 | 0.203 | 1.14 | -2.11 | 0.246 | 2.97 | 0.25 (inactive) | -0.359 | 1.7 | 1.37 (inactive)
COC(=O)[C@@]1(Cc2ccc(F)cc2)[C@H]2c3cc(C(=O)N4CCCC4)n(Cc4cccc5ccccc45)c3C[C@H]2CN1C(=O)c1ccccc1 | -0.805 | 0.42 | 0.0082 | -1.03 | -1.07 | 3.8 | -1.48 (inactive) | 0.127 | -0.779 | 0.785 (inactive)
CCOC(=O)C[C@H]1[C@H](OC(=O)c2ccc(-c3ccccc3)cc2)[C@@H](NC(=O)c2ccc(-c3ccccc3)cc2)c2cc(OCCCO)ccc2N1C(=O)Cc1ccc(OC)cc1 | -0.457 | 0.485 | -0.0494 | -0.781 | 0.0196 | 1.15 | 0.458 (inactive) | -0.00497 | 0.413 | 0.0992 (inactive)
COCCOC(=O)N1C(=O)[C@@]2(c3cc(C#CCC(C(=O)OC)C(=O)OC)ccc31)[C@H](C(=O)N1CCCCCCC1)[C@H]1C(=O)O[C@H](c3ccccc3)[C@H](c3ccccc3)N1[C@@H]2c1ccc(OCCO)cc1 | 0.855 | 1.27 | 1.19 | -0.38 | 0.185 | 0.322 | -5 (inactive) | -0.812 | -1.41 | 1.33 (inactive)
CCOC(=O)C1=CCC(C(C)(C)C)N(S(=O)(=O)c2ccc(C)cc2)C1 (stereo not given) | -0.723 | -0.194 | -0.157 | -2.31 | -1.28 | -1 | 0.161 (inactive) | -0.1 | -0.562 | 0.613 (inactive)
CCCCC(CC)C(O)C1C=CC2C(=O)N(c3ccccc3)C(=O)C2N1Nc1ccccc1 (stereo not given) | -0.5 | 0.0749 | -0.315 | -0.137 | -0.841 | -2.35 | 0.633 (inactive) | -0.48 | 0.00945 | -0.885 (inactive)
O=C(CS)NCCCCCCNC(=O)[C@H]1C[C@H]2C(=O)N3CCC[C@H]3C(=O)N2[C@H]1c1cccc(OCCO)c1 | -0.464 | -0.966 | -0.0465 | -0.939 | 0.529 | -0.971 | -0.955 (inactive) | -0.127 | -0.285 | 0.388 (inactive)
Cc1c(NC(=O)CC#N)c(=O)n(-c2ccccc2)n1C | 1.62 | 0.317 | 0.954 | 0.0823 | 0.106 | 1.42 | 0.166 (inactive) | -0.128 | -0.63 | 0.234 (inactive)
O=C1O[C@@H](c2ccccc2)[C@@H](c2ccccc2)N2[C@@H](c3ccc(O)cc3)[C@]3(C(=O)Nc4ccc(C#CC5=CCCCC5)cc43)[C@@H](C(=O)O)[C@H]12 | 1.09 | 0.369 | 1.2 | -0.294 | -0.412 | -0.956 | 0.619 (inactive) | -0.177 | 1.04 | 1.86 (inactive)
COCCOC(=O)N1C(=O)[C@@]2(c3cc(C#CCNC(N)=O)ccc31)[C@H](C(=O)N1CCN(c3ncccn3)CC1)[C@H]1C(=O)O[C@H](c3ccccc3)[C@H](c3ccccc3)N1[C@@H]2c1ccccc1OCCO | -0.246 | 1.24 | -0.539 | -0.648 | -0.876 | -1.43 | 1.29 (inactive) | -1.09 | -1.04 | 1.02 (inactive)
O=C1C2C=CC(C(O)c3ccc(F)cc3)N(Nc3ccccc3)C2C(=O)N1c1ccccc1 (stereo not given) | 0.257 | -1.66 | -0.114 | 0.561 | -0.149 | -1.58 | -0.0708 (inactive) | -0.0118 | -1.01 | -0.111 (inactive)
C=CCNC(=O)[C@@H]1[C@H]2C(=O)O[C@H](c3ccccc3)[C@H](c3ccccc3)N2[C@H](c2ccccc2OCCO)[C@@]12C(=O)Nc1ccc(C#CC3=CCCCC3)cc12 | -1.77 | 1.98 | -2.85 | -3.09 | -3.42 | -1.79 | 2.32 (inactive) | -0.853 | -1.17 | -1.49 (inactive)
O=C(CCN1CCOCC1)c1cccc(O)c1 | 0.867 | 0.75 | -0.891 | -3.16 | -1.74 | 0.109 | -0.163 (inactive) | -0.0964 | -2.97 | 0.36 (inactive)
CCOC(=O)[C@H]1C[C@H]2O[C@@]23C[C@H]1C(=O)N1CCCC1[C@@H]3O[Si](C)(C)C(C)(C)C (stereo not given in full) | -0.486 | 0.729 | -0.154 | -0.337 | -0.5 | -0.625 | -0.166 (inactive) | -0.366 | 0.193 | -0.456 (inactive)
COc1c(C)cc(-c2cc3c(c(-c4ccc(Oc5ccccc5)cc4)n2)[Si](C(C)C)(C(C)C)OC3)cc1C | -0.342 | -0.616 | 0.285 | -0.66 | -0.11 | -1.3 | -0.528 (inactive) | 0.103 | 0.0963 | 0.624 (inactive)
COCCOC(=O)N1C(=O)[C@@]2(c3cc(C#CCNC(N)=O)ccc31)[C@H](c1ccc(O)cc1)N1[C@H](c3ccccc3)[C@H](c3ccccc3)OC(=O)[C@H]1[C@@H]2C(=O)Nc1nc2ccccc2s1 | 1.7 | 0.663 | 0.461 | 0.553 | -0.397 | -2.95 | 1.56 (inactive) | -1.03 | 0.189 | 1.69 (inactive)
[N-]=[N+]=NCc1ccccc1C[C@]1(C(=O)O)N=C(c2ccc(OCCCO)cc2)O[C@H]1c1ccccc1 | -0.755 | -0.4 | -0.509 | -1.19 | -0.388 | -1.62 | 0.336 (inactive) | -0.179 | 0.181 | 0.0055 (inactive)
COc1ccc([Si](C)(C)[C@H]2[C@H](CCn3cc([C@H](O)c4ccccc4)nn3)O[C@@]3(C(=O)N(Cc4cccc(N5CCC5=O)c4)c4ccccc43)[C@@H]2C)cc1 | 0.692 | 1.3 | 1.57 | 0.739 | -1.32 | 0.906 | -0.336 (inactive) | -1.15 | -0.948 | -0.323 (inactive)
CCOC(=O)C[C@H]1[C@H](OC(=O)c2ccccc2-c2ccccc2)[C@@H](NC(=O)Cc2ccc(OC)cc2)c2cc(OCCCO)ccc2N1C(=O)c1ccccc1 | 0.369 | -0.8 | 0.41 | -0.0609 | 0.0629 | 0.915 | 0.0962 (inactive) | -0.0457 | 0.213 | 0.407 (inactive)
COc1ccc([Si](C)(C)[C@H]2[C@H](CC(=O)N(CCO)Cc3ccccc3)O[C@@]3(C(=O)N(Cc4cccc(N5CCC5=O)c4)c4ccccc43)[C@@H]2C)cc1 | -1.42 | 1.48 | -1.93 | -1.6 | -4.08 | 0.967 | 0.498 (inactive) | -0.873 | -1.27 | -1.97 (inactive)
C=C(CCCC)C(=O)CC[C@H](OC(=O)c1cccnc1)c1cccc(OCCO)c1 | 0.952 | 0.136 | 0.316 | -3.35 | -2.66 | 1.39 | 0.139 (inactive) | -0.726 | -0.592 | 0.358 (inactive)
Cc1cc(C)c(C(O)C2C=CC3C(=O)N(C)C(=O)C3N2Nc2ccccc2)c(C)c1 (stereo not given) | -1.02 | -0.904 | -0.798 | -0.305 | -0.681 | -1.73 | -1 (inactive) | -0.207 | 0.434 | -0.551 (inactive)
C[N+](C)(C)CCCCCCNC(=O)[C@H]1C[C@H]2C(=O)N3CCC[C@H]3C(=O)N2[C@H]1c1ccc(O)cc1 | -0.827 | 0.262 | -1.14 | 0.327 | 0 | -1.4 | 0.435 (inactive) | -0.655 | -0.439 | 0.194 (inactive)
[N-]=[N+]=Nc1ccccc1C[C@]1(C(=O)NCCN2CCOCC2)N=C(c2ccc(OCCCO)cc2)O[C@H]1c1ccccc1 | -0.0454 | 0.0937 | -0.256 | -0.0793 | -0.26 | 0.771 | 0.00214 (inactive) | -0.309 | -0.777 | 1.24 (inactive)
CC1CC/C=C\[C@H]2OC34C=CCN(Cc5ccccc5)C(=O)[C@H]3N(CCCCCO)C(=O)[C@@H]4C2C(=O)O1 (stereo not given in full) | 0.482 | 0.449 | -0.069 | 1.51 | 0.599 | 0.647 | -0.478 (inactive) | -0.514 | 1.12 | 0.374 (inactive)
